# DNA Pol III inh = blocks replication by bacterial DNA polymerase III holoenzyme; reconstituted DNA polymerase III holoenzyme replication, biochemical; Potency, µM (series often up to 57.1 µM), without a hit: at the highest dose activity change, negative = inhibition; 0.25% of 71,000 active; AID 603; further: potency means the concentration at half of the fitted maximal effect; on the % scale 0 is the no-effect control and ±100 the full control effect
#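 Reconstituted *E. coli* holoenzyme (0.35 nM Pol III, 1 nM beta, 154 nM SSB, 2 nM primase) was preincubated with compound for 15 min at RT. Synthesis on 1.4 nM ssM13Gori ran 35 min, then was stopped with PicoGreen/EDTA and read as dsDNA fluorescence.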
# Tau fil binding = binds recombinant human tau filaments; P10636; recombinant tau filaments, thioflavin S fluorescence, 15 h; filaments grown with octadecylsulfate alongside compound; Potency, µM (highest dose often 57.1 µM), without a hit: at the highest dose activity change, negative = inhibition; 2% of 71,000 active;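 further: potency means the concentration at half of the fitted maximal effect; on the % scale 0 is the no-effect control and ±100 the full control effect; actives lower thioflavin S fluorescence by blocking filaments or displacing dye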
#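 Recombinant tau protein (human, 1 uM final) plus 30 uM ODS in HEPES pH 7.4 with NaCl, DTT and thioflavine S. Compound present from the start; fluorescence at 510 nm after 15 h, 37 C.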
# BRCT PPI green = blocks human BRCA1 BRCT binding to phosphopeptide, green readout. AID 875. BRCA1 BRCT-phosphopeptide binding, green fluorescence polarization. Potency, µM (top dose mostly 76.9 µM), without a hit: at the top dose activity change, negative = inhibition, most hits filed as inhibitors. 0.05% of 75,000 active;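 further: potency means the concentration at half of the fitted maximal effect; plate controls were peptide without protein for full effect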
#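 Fluorescence polarization: His-tagged BRCT (~35 kDa BRCA1 C-terminus, 250 nM) bound to 100 nM fluorescein-labeled phosphorylated 10-aa BACH1 peptide, pH 7.3 phosphate buffer with DTT and Tween 20. Compounds incubated 12 min at room temperature; inhibition read as lowered polarization.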
# TsaE inh = inhibitors of E. coli YjeE (TsaE) | P0AF67 | purified YjeE enzyme, qHTS inhibition assay | Potency, µM | 0.05% of 71,000 active
#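 Fluorescence polarization of a BODIPY Texas Red–ADP probe (2 uM) bound to purified YjeE (10 uM) was read after 15 min room-temperature incubation with compounds. Loss of polarization marks inhibitors; ADP serves as titrated control.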
# BRCT inh red = disrupts BRCA1 BRCT binding to phosphoprotein, red fluorophore readout | P38398 | BRCT-phosphopeptide binding, red fluorescence polarization | Potency, µM (series often up to 76.9 µM), for inactives: at the top dose activity change, negative = inhibition, actives largely listed as inhibitors | 0.03% of 75,000 active; further: on the % scale 0 is the no-effect control and ±100 the full control effect
#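 Rhodamine-labelled pBACH1 10-mer (100 nM) bound to BRCT domain (100 nM) at pH 7.3; compounds incubated 12 min room temperature, polarization read. Free peptide defines full inhibition; unlabelled decapeptide titrated as control.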
# ALOX15 inhib = inhibitors of human 15-lipoxygenase (ALOX15); P16050; purified 15hLO-1, xylenol orange hydroperoxide absorbance; Potency, µM (series often up to 57.1 µM), inactives show top-dose activity change, negative = inhibition, hits mostly inhibitors; 1.4% of 74,000 active; AID 887; further: potency means the concentration at half of the fitted maximal effect; on the % scale 0 is the no-effect control and ±100 the full control effect; nearly all actives have a fitted effect of over 55% in size
#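 40 nM 15hLO-1 + cpd, 15 min RT; start w/ 50 uM AA (final), 6 min RT; stop/detect w/ 200 uM XO + 300 uM Fe(II) in 50 mM H2SO4, 30 min; A573/A405. Buffer 25 mM Hepes pH 7.5, 0.01% Triton X-100. No-enzyme wells as negative control.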
# An asterisk follows results filed as active; i = inactive; ? = inconclusive; nt = no result given; [ ] = dose if it differs, or a comment. Most compounds without a hit are left out; they make up all but 3.3% or so of the library. The call rests on the fitted dose curve; in most records, active means well fitted curve in the direction sought with a large enough effect; inconclusive means small, poorly fitted or top-dose-only effect, or another doubt; inactive means no such curve, though single readings can be large; an effect the other way counts as inactive or inconclusive.
SMILES,DNA Pol III inh,Tau fil binding,BRCT PPI green,TsaE inh,BRCT inh red,ALOX15 inhib
COc1ccc(Br)cc1C1CC(=O)N2CN(Cc3ccccc3)CSC2=C1C#N (stereo unspecified),-8%,10%,0%,i,1%,2.5µM*
CC1(C)c2ssc(=S)c2-c2ccccc2N1C(=O)c1ccco1,-6%,3.2µM*,0%,i,0%,?
CC1(C)Cc2c(c(N3CCOCC3)nc3sc(-c4ccc(C(=O)O)o4)c(N)c23)CO1,-12%,-12%,11%,i,0%,20µM*
O=C(CCc1ccccc1)Nc1ccc(N2CCOCC2)cc1,-7%,16µM*,-1%,i,1%,-7%
CCN(CC)Cc1cc(Nc2ccnc3cc(Cl)ccc23)ccc1O,-3%[25.6 µM],3.2µM*,-1%[34.4 µM],i,1%[34.4 µM],2%[25.6 µM]
CC1=C(C(=O)Nc2ccccc2)C(c2ccc(C)o2)n2c(s/c(=C\c3ccco3)c2=O)=N1 (stereo unspecified),0%,2.5µM*,5%,i,1%,-29%
CC1CCN(CC(=O)N2c3ccccc3Sc3cc4ccccc4cc32)CC1,-9%[11.4 µM],-12%[11.4 µM],2%[15.4 µM],i,-1%[15.4 µM],-2%[11.4 µM]
C#CCCCO/N=C1/C[C@@H](O)[C@@H](O)[C@@H]2[C@@H]3C(=O)N(C(C)(C)C)C(=O)[C@H]3CC[C@@H]12,nt,nt,-1%[15.4 µM],nt,1%[15.4 µM],5%[11.4 µM]
O=c1c2cc(N3CCOCC3)ccc2[nH]c(=S)n1CCN1CCCC1,1%,-4%,0%,i,0%,-19%
C/C(=C\C(=O)c1ccc(C)o1)Nc1ccc2c(c1)OCO2,-3%,13µM*,-3%,i,0%,-14%
CC(=O)N(c1ccc2oc(=O)sc2c1)S(=O)(=O)c1cccs1,-2%,-11%,-3%,i,-1%,10µM*
COCCCn1c(=N)c(C(=O)NCc2ccc3c(c2)OCO3)cc2c(=O)n3cccc(C)c3nc21,-1%,3.2µM*,3%,i,1%,3%
O=C1C2=CC[C@H]3C(=O)N(C[C@@H]4CCCO4)C(=O)[C@@H]3[C@@H]2[C@H](O)[C@@H]2O[C@H]12,nt,nt,-3%[15.4 µM],nt,0%[15.4 µM],1%[11.4 µM]
O=C(Nc1nnc(COc2ccc(Cl)cc2)s1)c1cccs1,-10%,25%,0%,i,-1%,16µM*
O=C(Cn1ncn2c(cc3ccccc32)c1=O)NCCC1=CCCCC1,-8%,-2%,3%,i,-2%,16µM*
Cc1ccc(C2NC(=O)NC3=C2CCc2ccccc23)cc1 (stereo unspecified),-7%,20µM*,0%,i,0%,-25%
CC(C)n1c(=N)c(C(=O)NCCc2ccccc2)cc2c(=O)n3ccccc3nc21,-9%,3.2µM*,-3%,i,0%,-11%
CC(=O)Nc1nc(-c2cccs2)cs1,-5%,-17%,1%,i,0%,-28%
Cc1ccc(S(=O)(=O)NC(=O)OC23COCN2COC3)cc1,-9%[11.4 µM],2%[11.4 µM],-1%[15.4 µM],i,1%[15.4 µM],4%[11.4 µM]
O=C(N/N=C1/C[C@@H](O)[C@@H](O)[C@@H]2[C@@H]3C(=O)N(C4CCCCC4)C(=O)[C@H]3CC[C@H]12)OCc1ccccc1,nt,nt,-1%[15.4 µM],nt,-1%[15.4 µM],8%[11.4 µM]
O=C(O)c1cc(=O)[nH]c(=S)[nH]1,-2%[11.4 µM],10%[11.4 µM],-3%[15.4 µM],i,-2%[15.4 µM],-1%[11.4 µM]
Cc1cc(O)c(-c2cc(O)c(C)cc2O)cc1O,-9%[11.4 µM],0%[11.4 µM],1%[15.4 µM],i,-1%[15.4 µM],1.6µM*
CCCn1c(-c2ccc(F)cc2)nc2c(NCC3CCN(C)CC3)nc(C)nc21,-9%,22%,1%,i,0%,2%
O=C1[C@@H]2[C@H]3[C@H](O)[C@H](O)C/C(=N/OCc4ccccc4)[C@H]3CC[C@H]2C(=O)N1c1ccc(F)cc1F,nt,nt,0%[15.4 µM],nt,-1%[15.4 µM],4%[11.4 µM]
CCn1c(Cc2ccccc2)nnc1SCC(=O)Nc1ccc(N2CCOCC2)c(Cl)c1,1%,5%,-2%,i,0%,-3%
CN1CCc2c(sc3c2C(=O)NC(c2cccs2)N3)C1 (stereo unspecified),-6%,i,8%,i,-3%,3.2µM*
O[C@@H](c1cc(-c2ccccc2)nc2c1ccc1ccccc12)[C@@H]1CCCCN1,-8%[11.4 µM],-11%[11.4 µM],-2%[15.4 µM],i,-2%[15.4 µM],2%[11.4 µM]
COc1ccc2[nH]cc(CCNc3cc(-c4ccccc4C)ncn3)c2c1,-2%,-24%,0%,i,-1%,?
CC1=CC(=O)C2C(C)(C)CCC[C@@]2(C)[C@@]1(O)CCc1ccoc1 (stereo partly specified),nt,nt,-1%,nt,-1%,-16%

# Bioassay records (PubChem)
